Results: PubChem BioAssay AID588334 (Broad Institute, 2011)
The whole screen tested about 300,000 compounds, of which about 2,300 (0.77%) were called active.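 The calls were made as follows: active = mean activation of at least 80% with every replicate also reaching 80%; inconclusive = mean reaches 80% but some replicate falls short; inactive = the rest.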 The list comes from a sample in which actives are over-represented; it also holds similar structures and randomly drawn compounds.

Assay: activators of MITF-driven TRPM1 promoter reporter, primary screen, cell-based, SK-MEL-5, luciferase, single point (AID 588334);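 also: 0% = neutral control wells and 100% = parthenolide positive control wells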
Details: SK-MEL-5 TRPM1-promoter luciferase, 24 h; at 12.5 µM; hits give high values; % of positive control, neutral wells = 0

Structure (SMILES) | activation
Fc1cccc(Cl)c1CSc1ccc(-c2ccco2)nn1 | 93.7% (active)
CCc1ccccc1OCC(=O)Nc1ccc2c(c1)OCCO2 | 89.7% (active)
CC(=O)Nc1ccc(NC(=O)COC(=O)C2CCC(C(C)(C)C)CC2)cc1 (stereo unspecified) | -0.038% (inactive)
Cc1cccc(C=CC(=O)c2ccc(Cl)cc2)c1 | 35.1% (inactive)
COc1ccc(CNC(=O)COC(=O)C2=Cc3ccccc3OC2)cc1 | -1.47% (inactive)
O=C(Nc1cccc(S(=O)(=O)N2CCOCC2)c1)C12CC3CC(CC(C3)C1)C2 | 12.4% (inactive)
O=C(Nc1ccc(O)cc1)c1ccc(NC(=O)c2ccco2)cc1 | 30.3% (inactive)
O=S(=O)(Cc1ccc(Cl)cc1Cl)c1ccc(Cl)cc1 | 16.2% (inactive)
COc1ccc(Nc2nnc(C)c3ccccc23)cc1 | 24.4% (inactive)
COc1ccc(S(=O)(=O)Nc2cccc3c2O[C@H](CN(C)S(=O)(=O)c2ccc(OC)cc2)[C@@H](C)CN([C@H](C)CO)C3=O)cc1 | 0.473% (inactive)
Cc1ccc(C)c(S(=O)(=O)N2CCN(c3ncnc4sccc34)CC2)c1 | -33.1% (inactive)
COc1ccc(CCNCc2c(-c3ccccc3)n(C)c3ccccc23)cc1 | 2.46% (inactive)
COc1ccc2nc(N3CCN(C(=O)c4ccc([N+](=O)[O-])o4)CC3)sc2c1 | -66.4% (inactive)
FC(F)(F)c1cccc(Nc2ncnc3ccccc23)c1 | 0.633% (inactive)
COc1ccc(C2NCCCC2c2ccccc2)cc1 (stereo unspecified) | -15.7% (inactive)
CCOC(=O)C1=CN(Cc2ccc(Br)cc2)S(=O)(=O)N(C)C1C (stereo unspecified) | -0.639% (inactive)
O=C(OCCOc1ccccc1Cl)c1cc(S(=O)(=O)N2CCCCC2)ccc1N1CCOCC1 | -10.6% (inactive)
CC(C)(C)C(=O)c1cnc(Nc2ccccc2)s1 | 124% (active)
COc1ccc(CNCCCNCc2ccc(OC)c(OC)c2)cc1OC | 7.54% (inactive)
Cc1cc2c(cc1C)NC1(C[C@H]3CCC(=O)N4CC[C@@H](C1)[C@@H]34)C(=NC(C)(C)CC(C)(C)C)N2 (stereo partly specified) | -10% (inactive)
CC(=O)c1cnc(-c2ccccc2)s1 | 13.4% (inactive)
CSc1ccccc1OCc1cc(C(=O)N(C)CCc2c(C)n[nH]c2C)no1 | 1.76% (inactive)
O=C(CNC(=O)c1cc(S(=O)(=O)N2CCOCC2)ccc1N1CCCC1)Nc1ccc(F)c(F)c1 | -3.17% (inactive)
Cc1ccccc1OCC(=O)Nc1ccc2c(c1)ncn2C | 152% (active)
COc1cc(/C=C2\Oc3ccc(C#Cc4ccc(O)cc4)cc3C2=O)cc(OC)c1 | -73.4% (inactive)
COc1cc(NC(=O)COC(=O)c2cc(S(=O)(=O)N3CCOCC3)ccc2F)cc(OC)c1 | 1.31% (inactive)
